Screening results: PubChem, National Center for Advancing Translational Sciences (NCATS)
Rows were chosen to be rich in hits. Some 2.1% of all compounds tested hit in one or more screens of this group.
FUS yeast rescue – FUS proteinopathy suppression in yeast; S. cerevisiae FUS-expressing, growth rescue, OD600, 24 h; Potency, µM (titrated, usually from 76.6 µM), most hits filed as activators; hit rate 0.24% among 390,000; also: nearly all actives have a fitted effect of over 55% in size
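Absorbance at 600 nm, taken 24hr after compound addition, measured rescue of FUS-yeast growth at 30C. Induction used 2% galactose with seeding at OD 0.005. Controls: CP55940 from 92uM final, DMSO only.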
aSyn rescue – rescues yeast growth from alpha-synuclein toxicity | Yeast expressing alpha-synuclein, growth rescue, BacTiter-Glo, 24 h | Potency, µM (titrated, usually from 46.1 µM), hits mostly activators | hit rate 0.14% among 370,000; also: nearly all actives have a fitted effect of over 65% in size
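Readout is rescue of growth in alpha-synuclein-expressing yeast, so inhibitors of toxicity appear as activators. Growth after 24 hr at 30 deg C in galactose medium is quantified by luminescence.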
TDP43 rescue – inhibitors of TDP-43 toxicity in yeast; TDP-43 expressing yeast growth rescue, BacTiter-Glo, 24 h; Potency, µM (top dose mostly 46.1 µM), usual class: activators; hit rate 1.8% among 410,000; AID 652104; also: nearly all actives have a fitted effect of over 50% in size
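Galactose-induced TDP-43 yeast, OD600=0.02, compound pinned; 24 hr, 30 deg C; BacTiter-Glo luminescence for growth. Inhibitors of TDP-43 toxicity read as activators.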
Abeta yeast res – compounds reversing amyloid beta toxicity in yeast. yeast expressing A-beta42, growth rescue, OD600, 48 h; response scale: 0% DMSO, 100% iron-clioquinol control. Potency, µM (doses to about 46.1 µM), hits mostly activators. hit rate 0.063% among 410,000. AID 1347071; also: nearly all actives have a fitted effect of over 55% in size
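Growth rescue measured by 600 nm absorbance after 48 h yeast culture at 30 C with compound. Values normalized between DMSO and an equimolar ferric chloride plus clioquinol control.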
Each line names hits and unclear results; the compound was inactive in the other large screens; ! = not active in a repeat. Calls follow the shape of the dose curve; as a rule, active = well fitted curve in the direction sought with a large enough effect; inconclusive = small, poorly fitted or top-dose-only effect, or another doubt; inactive = no such curve, though single readings can be large; an effect the other way counts as inactive or inconclusive.

Cc1cc(C)c(S(=O)(=O)Nc2cccc3cccnc23)c(C)c1	none (no result: FUS yeast rescue, TDP43 rescue, Abeta yeast res)
CCOc1ccc(OCc2ccc(C(=O)N(CC)CC)cc2)cc1	TDP43 rescue 12.6µM
CCc1ccc(C(C(=O)NCc2ccc(OC)cc2)N(CCOC)C(=O)Cc2cccs2)cc1 (stereo unspecified)	none
Cc1ccc(C)c(OCCC(=O)N2CCN(S(=O)(=O)c3cc(F)ccc3F)CC2)c1	TDP43 rescue 17.8µM
O=C(COc1ccc2c(c1)CCC2)NCc1ccccc1	TDP43 rescue 11µM (no result: FUS yeast rescue)
O=C1[C@@H]2[C@@H]3C[C@@H]([C@H]4ON=C(c5ccc(Cl)cc5Cl)[C@@H]34)[C@@H]2C(=O)N1C1CCCCC1	aSyn rescue inconclusive
O=C(O)CCCCCN1C(=O)C(O)=C(C(=O)/C=C/c2ccccc2)C1c1ccc2c(c1)OCO2 (stereo unspecified)	FUS yeast rescue 35µM
COc1ccccc1NC(=O)Nc1nc(CC(=O)N2CCN(c3ccccc3F)CC2)cs1	FUS yeast rescue 28µM
O=C1NN=C(c2ccc(Cl)cc2)CC1c1cccc(Br)c1 (stereo unspecified)	aSyn rescue inconclusive, TDP43 rescue 12.6µM
c1ccc2c(c1)OCC(c1csc3ncnc(N4CCCC4)c13)O2 (stereo unspecified)	TDP43 rescue 22µM
COc1ccc(C(=O)CC2(O)C(=O)N(Cc3ccccc3Cl)c3ccccc32)cc1 (stereo unspecified)	TDP43 rescue 31.6µM
Clc1ccc(OCc2nnnn2-c2ccccc2)cc1	TDP43 rescue 12.6µM (no result: FUS yeast rescue)
CCC(C)Cn1c(COc2ccc(OC)cc2)nc2ccccc21 (stereo unspecified)	TDP43 rescue inconclusive (no result: aSyn rescue)
COc1ccc(-c2nc3c(C)cc(Br)cn3c2Cc2ccccc2)cc1OC	none
N#C/C(=C\c1ccc(F)c(Br)c1)C(=O)NC1CC1	aSyn rescue inconclusive, TDP43 rescue inconclusive, Abeta yeast res inconclusive
CCOC(=O)c1c(-c2ccc(OC)cc2)csc1/N=C/C1=C(O)CCCC1=O	FUS yeast rescue inconclusive, TDP43 rescue 8.9µM
Cc1ccc2oc(-c3ccc(C)c(NC(=O)c4ccc(C(C)(C)C)cc4)c3)nc2c1	none
Nc1nc(SCC(=O)OCc2ccccc2)[nH]c(=O)c1NC(=O)c1ccco1	none
CCOC(=O)[C@]12CCCC=C1N(CCC1=CCCCC1)C(=O)[C@H](CC(=O)NCc1cccc3ccccc13)C2	TDP43 rescue 35µM, Abeta yeast res inconclusive
NC(=O)c1ccc(NC(=O)c2cc(S(=O)(=O)N3CCCCC3)ccc2N2CCOCC2)cc1	none
Oc1ccc(NCc2ccc(OCc3ccccc3Cl)cc2)cc1	TDP43 rescue inconclusive (no result: aSyn rescue)
CC1(Cc2cccc(C#N)c2)C(=O)Nc2c(Cl)cccc21 (stereo unspecified)	aSyn rescue 18µM, TDP43 rescue inconclusive
Cn1ccc2c(-c3ccc(CO)cc3)cc3c(c21)C1CCC3O1 (stereo unspecified)	aSyn rescue inconclusive
O=C(Nc1cccc(C(F)(F)F)c1)c1cccc(C(=O)Nc2cccc(C(F)(F)F)c2)c1	none (no result: aSyn rescue)
COc1cc2ccc(C(C)=NNC(N)=S)cc2cc1OC	none
O=C(Nc1ccc(C(F)(F)F)cc1)C1CCN(c2cnccn2)CC1	TDP43 rescue 16µM!
Cc1cc2cc(C(c3nnnn3Cc3ccco3)N3CCc4ccccc43)c(=O)[nH]c2cc1C (stereo unspecified)	FUS yeast rescue inconclusive
COc1cc([N+](=O)[O-])ccc1NC(=O)NCCCN1CCCC1=O	none
CCOC(=O)c1ccccc1OC(=O)CS(=O)c1ccccc1[N+](=O)[O-] (stereo unspecified)	none
Cc1ccccc1Cn1ccc(-c2ccc3c(c2)OCO3)n1	TDP43 rescue 17.8µM
O=[N+]([O-])c1ccc(N2CCCC2)cc1N1CCCC1	TDP43 rescue 16µM
Cc1ccc(-n2c(N)c(C(=O)N3CCCCC3)sc2=S)cc1	TDP43 rescue 11µM
COc1ccc(N2CCN(c3ncnc4scc(-c5ccc(F)cc5)c34)CC2)cc1	TDP43 rescue 13µM
c1ccc(-c2onc3cc4c(cc23)OCCO4)cc1	TDP43 rescue 35.5µM
CCCCCCN1C[C@@H](n2cc(COC(=O)c3ccccc3)nn2)[C@H](O)C[C@@H]1c1ccccc1	aSyn rescue 25.1µM
CC1=CCC2C(=O)N(c3cccc(C(=O)NCc4ccccc4)c3)C(=O)C2C1 (stereo unspecified)	none
Cc1sc2ccccc2[n+]1CC(=O)c1ccccc1	FUS yeast rescue inconclusive, TDP43 rescue 11.2µM
COc1ccc(-n2c(C)nc3sc4c(c3c2=O)CCC4)cc1	TDP43 rescue 12.6µM
Cc1ccc(NS(=O)(=O)c2ccc3[nH]c4c(c3c2)CCCCCC4)cc1C	FUS yeast rescue inconclusive
COc1ccc(C2=NN(CCC(=O)NC3CCCCCC3)C(=O)CC2)cc1	none
COC(=O)[C@]12C[C@H](CC(=O)NCc3cccc(C(F)(F)F)c3)C(=O)N(Cc3ccco3)C1=C[C@H](C1CCCC1)O[C@@H]2C	FUS yeast rescue 4.5µM (no result: aSyn rescue, TDP43 rescue, Abeta yeast res)
O=C(c1ccc(Cl)cc1)c1ccc(CN2C(=O)c3ccccc3C2=O)o1	TDP43 rescue 14.1µM
O=C(CSc1nc2cc(Cl)ccc2s1)NCC1CCCO1 (stereo unspecified)	TDP43 rescue 20µM
O=C(O)c1ccccc1-c1cc2ccccc2[nH]1	none
Cc1ccc(C(=O)c2coc3ccc(O)c(Cl)c23)cc1	TDP43 rescue 15.8µM
Cc1nc(-c2ccc(S(=O)(=O)Nc3cc(F)ccc3F)cc2)co1	none
CNc1ccccc1-n1ccc(-c2ccccc2)n1	none
O=C(Nc1ccc(Cl)cc1)N1CCC(c2nc(-c3ccccc3Cl)no2)CC1	TDP43 rescue 18µM
CCC1(CC)C(=O)NC(=O)NC1=Nc1cccc(OC)c1	none
CC[C@@H](C)C(NC(=O)OC(C)(C)C)c1cn([C@@H](Cc2cc3ccccc3[nH]2)C(=O)N2CCN(C(=O)OC(C)(C)C)CC2)nn1 (stereo partly specified)	FUS yeast rescue 14.1µM
COc1ccc2ccccc2c1/C=N\NC(=O)c1cccnc1	Abeta yeast res inconclusive
Cc1ccc(N2C(=O)[C@@H]3CSC(c4ccc(F)cc4)N3C2=O)cc1 (stereo partly specified)	TDP43 rescue inconclusive (no result: aSyn rescue)
CCCNC(=O)CSc1nnc(-c2ccco2)n1C	none
c1ccc2c3n(nc2c1)CCCCO3	none
CCOC(=O)c1c(C(C)(C)C)oc2ccc(O)cc12	TDP43 rescue 18µM
N#Cc1nc(COc2cccc(Cl)c2)oc1N1CCCC1	TDP43 rescue 14µM
Cc1sc2ccccc2[n+]1CC(=O)O	none
FC(F)(F)c1cnc(Nc2ccc(N3CCOCC3)cc2)c(Cl)c1	TDP43 rescue 13µM
